Only a selection was taken, and hits are over-represented in it overall.
Pf Dd2 growth – Plasmodium falciparum Dd2 growth inhibition; P. falciparum Dd2 growth, SYBR Green, 72 h; Potency, µM (doses to about 28.9 µM), hits mostly inhibitors; hit rate 4.3% among 120,000; AID 1347417; active means well fitted inhibition curve with a large enough effect; further: nearly all actives have a fitted effect of over 65% in size
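Infected erythrocytes (Dd2, 0.3% parasitemia, 2.5% hematocrit final) are added to compound in RPMI-1640/Albumax II medium, grown 72 h at 37C in low oxygen, then lysed with saponin/Triton-X containing SYBR Green and read by fluorescence.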
Large screens that a line does not name were inactive; ! = not confirmed by another sample.

CCC(=O)N1Cc2ccccc2CC2(CCCN2Cc2ccccn2)C1 (configuration not stated)	none
O=C(C[C@@H]1C[C@H]2O[C@H](CNC3CCCC3)[C@@H](O)[C@H]2O1)N1CCOCC1	none
CC(CNC(=O)c1noc(-c2ccc(F)cc2)n1)c1ccccc1 (configuration not stated)	none
Cc1cccc(N2CCN(c3nc4ccccc4c4nc(-c5cccnc5)nn34)CC2)c1C	none
Cc1cn2nc(C(=O)Nc3ccc(C(=O)N4CCCC4)cc3)cc2c(=O)[nH]1	none
COc1ccc(NC(=O)CSc2nc3c([nH]c4ccccc43)c(=O)n2-c2ccccc2)c(OC)c1	Pf Dd2 growth 5µM
CSc1ccc(C2c3[nH]c4ccccc4c3CCN2C(=O)CCc2ccccc2)cc1 (configuration not stated)	none
N#Cc1ccc(CN2CCCC(c3nc(-c4cccnc4)no3)CCNC(=O)CC2)cc1 (configuration not stated)	Pf Dd2 growth 4µM
CCCN1C(=O)c2[nH]nc(-c3ccc(F)cc3)c2C1c1ccccn1 (configuration not stated)	none
COc1cccc(C(CC(=O)NCCc2ccc(OC)c(OC)c2)c2c[nH]c3ccccc23)c1 (configuration not stated)	none
O=C1Nc2ccccc2CC12CN([S+](=O)([O-])c1cccs1)C2	none
O=C(c1cc(F)ccc1F)N1CCC[C@H]1c1nc(-c2ccccc2)no1	none
COc1ccc(C(=O)N[C@@H]2CN(C(=O)Nc3ccc(OC(F)(F)F)cc3)CCC[C@H]2O)cc1	Pf Dd2 growth 5.01µM
O=C([C@@H]1C[C@H](Oc2cccnc2)CN1S(=O)(=O)c1cccnc1)N1CCCC1	none
CCCn1ccc2sc(C)c(C(=O)NCCC3=CCCCC3)c2c1=O	none
CCCC1c2nccn2CCCN1C(=O)c1conc1C (configuration not stated)	none
CC(=O)N1CCN([C@H]2[C@@H]3OC[C@@H](O3)[C@@H](NCc3ccc(OC(F)(F)F)cc3)[C@@H]2O)CC1	none
COc1ccc(S(=O)(=O)Nc2ccc(C)n(CC(=O)NCc3ccccc3)c2=O)cc1	none
CCN(CC)c1ccc(NC(=O)CCS(=O)(=O)c2cccc3nsnc23)c(C)c1	none
COCCNC(=O)[C@H]1C[C@H](Oc2ccccc2)CN1Cc1sccc1C	none
O=C(c1ccc2c(c1)OCO2)N1CCCC2(C1)NC(=O)N(Cc1ccc(Cl)cc1)C2=O (configuration not stated)	none
CCOc1ccc2[nH]c(=O)c(CN(C)CC3CCN(C)C3)cc2c1 (configuration not stated)	none
CC1CCCN1C(=O)c1cc(-c2cnn(C(C)C)c2)nc2cc(F)ccc12 (configuration not stated)	none
Cc1cc(C(=O)N2CCCC(CCc3c(F)cccc3F)C2)no1 (configuration not stated)	none
CCCCNC(=O)Cc1csc2nc(C)c(-c3cc(C)n(-c4ccccc4CC)n3)c(=O)n12	none
COc1ccc(C)cc1NC(=O)N1CCC(OC2CCN(S(C)(=O)=O)CC2)CC1	none
COc1cccc(S(=O)(=O)N2CCC3(CC2)CC(CC(=O)NC2CC2)CCO3)c1 (configuration not stated)	none
Cc1noc(Cn2c(=O)c3cc4c(cc3n(CC(=O)Nc3ccc(C(C)C)cc3)c2=O)OCO4)n1	Pf Dd2 growth 12.6µM
O=C(Nc1nccs1)c1ccc2c(c1)OCCN(c1cccc(OC(F)(F)F)c1)C2	none
COc1ccc(CN2C(=O)O[C@@H]3CN(C(=O)NC4CCCCC4)C[C@@H]32)cc1OC	none
O=C1NCCCCCCN(Cc2ccncc2)[C@@H]2CN(C3CCOCC3)CC[C@H]12	none
Cc1ccccc1NC(=O)CSc1nc2ccc(NC(=O)c3ccco3)cc2s1	Pf Dd2 growth 11µM
COc1cc2nc(Cl)nc(N3CC4CCC(C3)N4CC(F)(F)F)c2cc1OC	Pf Dd2 growth 5µM
Cc1nonc1CC(=O)N1CCc2onc(-c3ccc(F)c(F)c3)c2C1	none
CN(C)C1CCN(C(=O)C2(N(C)CCc3ccccc3)Cc3ccccc3C2)C1 (configuration not stated)	Pf Dd2 growth 5.01µM
COc1ccc(C(=O)N2C[C@@H](CO)[C@H](c3nc(C)no3)C2)cc1F	none
O=C(Cn1nc2n(c1=O)CCCC2)NCc1ccccc1Cl	none
Cc1ccc(NC(=O)CSc2nc3ccc(NC(=O)c4ccco4)cc3s2)c(C)c1	none
COc1ccc(-c2n[nH]c3c2CC(=O)N(Cc2ccccc2F)C3)cc1F	none
COc1cccc(-c2cc3c(=O)n(CCNC(=O)c4cc(Cl)ccc4F)ccn3n2)c1	none
CC(C)NC(=O)C[C@@H]1c2nc(NC(=O)c3c(F)cccc3F)sc2C[C@@H]2[C@](C)(CO)[C@H](O)CC[C@]21C	none
CC1CCCCN1CCNC(=O)c1ccc(Cn2c(SCc3ccccc3)nc3cccnc32)cc1 (configuration not stated)	Pf Dd2 growth 5.62µM
COc1nc2c(cc1CNC(=O)c1c(C)cccc1C)C(=O)N(C1CCCC1)C2	none
CCNC(=O)c1c(C)oc2c1CN(Cc1sccc1C)CC2	Pf Dd2 growth 11.2µM
N#CC1CCN(C(=O)c2nc(-c3cccnc3)c3cnccn23)CC1	none
CC(=O)N1CC2(Cc3ccccc31)CN([S+](=O)([O-])c1cccs1)C2	none
N#Cc1ccc(CN2CCn3c(nnc3C3CCCNC3)C2)cc1 (configuration not stated)	none
COCC(=O)N[C@@H]1CN(C(=O)c2ccoc2)CC[C@@H]1c1nc(C)no1	none
CC(=O)Nc1ccc(CNC[C@H]2Cn3c(-c4ccc(F)cc4)cnc3CO2)cc1	none
CCN(C(=O)C1CCC(CNS(=O)(=O)c2cccc3nsnc23)CC1)c1ccc(C)c(C)c1 (configuration not stated)	Pf Dd2 growth 4.47µM
COc1ccc(C(=O)NC[C@@H]2C=C(C)[C@H](CC(=O)O)C[C@H]2C(C)C)cc1	none
OC1(CN2CCN(c3cccc(C(F)(F)F)c3)CC2)CNCCOC1 (configuration not stated)	none
C[S+](=O)([O-])c1ccc(-c2cc(C(=O)N3CCN(c4ncccn4)CC3)nn3cccc23)cc1	none
CC(C)c1nc2c(c(-c3ccc(O)cc3)n1)CN(Cc1ccccn1)CC2	none
CN(C)C(=O)CN1C(=O)CO[C@H](c2ccc(NS(=O)(=O)Cc3ccccc3)cc2)[C@H]1CO	none
N#Cc1ccc(CN2CCC(c3nc4ccncc4[nH]3)C2)cc1 (configuration not stated)	Pf Dd2 growth 10µM!
O=C(c1ccc(F)cc1F)N1CCC2(CC1)OCC(C(=O)N1CCOCC1)N2C(=O)c1ccccc1 (configuration not stated)	none
CN1CCN(Cc2ccc(Nc3cnc4ccc(-c5ccccc5)nn34)cc2)CC1	Pf Dd2 growth 2.2µM
CC(C)c1cccc(NC(=O)CN2C(=O)NC3(CCCCC3)C2=O)c1	none
CC(=O)c1ccc(C(=O)N(Cc2cccnc2)c2nc3c(Cl)cccc3s2)cc1	none
COc1cc2c(C(=O)N(C)c3cccc(C(F)(F)F)c3)cn(CC(C)C)c(=O)c2cc1OC	none
COc1cccc(N2CC(C(=O)N3CCC(C(=O)N4CCOCC4)C3)NC2=O)c1 (configuration not stated)	none
Cc1cc(C)cc(N2CCN(Cc3cn(-c4ccccc4)nn3)CC2=O)c1	Pf Dd2 growth 11µM
COC(=O)c1ccc2c(c1)nc1n2[C@@H](CNC(=O)NC2CCCCC2)COC1	none
CN1C(=O)c2cccn2CC1CNC(=O)Cc1c[nH]c2ccccc12 (configuration not stated)	none
COc1cccc(CN2Cc3cc(NC(=O)c4cc(OC)cc(OC)c4)ccc3OCC2=O)c1	Pf Dd2 growth 4.5µM
Cn1nc2n(c1=O)CCN(CC1CCCCC1)CC2	none
